# Records with an inconclusive call do not appear. Activity calls are given as the source filed them. How the source made its calls: active means hit-call score of the fitted dose curve at least 0.9, where 1 is the maximum; inconclusive means response in the unintended direction; inactive means score below 0.9.
# Target: Glycogen synthase kinase-3 beta (Homo sapiens) (UniProt P49841)
# Assay: NVS_ENZ_hGSK3b: NovaScreen (NVS) Enzymatic Assay for human Glycogen Synthase Kinase-3 beta (GSK3b) (AID 2283165)
# Outline: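 Recombinant enzyme with specific fluorescent substrate, 1 h, product separated by electrophoretic mobility shift. Primary duplicate screen at 25 uM; actives (e.g. 30% inhibition) followed in singleton concentration-response to 50 uM. Signal loss fitted versus DMSO.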
# Sequence of Glycogen synthase kinase-3 beta (Homo sapiens) (P49841 whole entry, looked up): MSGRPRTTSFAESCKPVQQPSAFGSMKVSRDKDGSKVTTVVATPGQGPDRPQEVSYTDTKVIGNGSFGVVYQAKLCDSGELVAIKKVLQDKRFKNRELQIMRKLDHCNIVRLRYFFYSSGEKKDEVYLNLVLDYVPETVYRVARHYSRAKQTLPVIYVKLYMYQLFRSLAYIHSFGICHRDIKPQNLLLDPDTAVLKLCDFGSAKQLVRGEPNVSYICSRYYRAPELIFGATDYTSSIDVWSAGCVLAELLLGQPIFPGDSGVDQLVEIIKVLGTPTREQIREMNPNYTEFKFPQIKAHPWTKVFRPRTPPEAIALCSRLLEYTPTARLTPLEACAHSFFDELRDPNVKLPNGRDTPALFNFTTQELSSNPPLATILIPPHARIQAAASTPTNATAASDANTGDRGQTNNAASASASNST
row,SMILES,outcome
1,C1CC2OC2CC1C1CO1 (stereo not given),inactive
2,O=C(NC(=O)c1cc(F)c(F)cc1Cl)Nc1cc(F)ccc1N1CCC(C(=O)O)CC1,inactive
3,O=C(O)C(F)(F)C(F)(F)C(F)(F)C(F)(F)C(F)(F)C(F)(F)C(F)(F)C(F)(F)F,inactive
4,CC(C)C(=O)OCC(C)(C)C(OC(=O)C(C)C)C(C)C (stereo not given),inactive
5,Cc1ccccc1O,inactive
6,C=CC(N)=O,inactive
7,Cc1cc(O)ccc1Cl,inactive
8,COc1ccc(O)c(C(C)(C)C)c1,inactive
9,CCCN(CCC)N=O,inactive
10,Cc1ccc(O)c(C)c1,inactive
11,Clc1ccc(Cl)cc1,inactive
12,Cc1ccccc1[N+](=O)[O-],inactive
13,CC1=C2C[C@H]3[C@@H](CC=C4C[C@@H](O)CC[C@@]43C)[C@@H]2CC[C@]12O[C@@H]1C[C@H](C)CN[C@H]1[C@H]2C,inactive

# Target: human Janus Kinase 2 (Jak2), JAK2 (gene 3717) (UniProt O60674)
# Sequence (O60674 whole entry, looked up): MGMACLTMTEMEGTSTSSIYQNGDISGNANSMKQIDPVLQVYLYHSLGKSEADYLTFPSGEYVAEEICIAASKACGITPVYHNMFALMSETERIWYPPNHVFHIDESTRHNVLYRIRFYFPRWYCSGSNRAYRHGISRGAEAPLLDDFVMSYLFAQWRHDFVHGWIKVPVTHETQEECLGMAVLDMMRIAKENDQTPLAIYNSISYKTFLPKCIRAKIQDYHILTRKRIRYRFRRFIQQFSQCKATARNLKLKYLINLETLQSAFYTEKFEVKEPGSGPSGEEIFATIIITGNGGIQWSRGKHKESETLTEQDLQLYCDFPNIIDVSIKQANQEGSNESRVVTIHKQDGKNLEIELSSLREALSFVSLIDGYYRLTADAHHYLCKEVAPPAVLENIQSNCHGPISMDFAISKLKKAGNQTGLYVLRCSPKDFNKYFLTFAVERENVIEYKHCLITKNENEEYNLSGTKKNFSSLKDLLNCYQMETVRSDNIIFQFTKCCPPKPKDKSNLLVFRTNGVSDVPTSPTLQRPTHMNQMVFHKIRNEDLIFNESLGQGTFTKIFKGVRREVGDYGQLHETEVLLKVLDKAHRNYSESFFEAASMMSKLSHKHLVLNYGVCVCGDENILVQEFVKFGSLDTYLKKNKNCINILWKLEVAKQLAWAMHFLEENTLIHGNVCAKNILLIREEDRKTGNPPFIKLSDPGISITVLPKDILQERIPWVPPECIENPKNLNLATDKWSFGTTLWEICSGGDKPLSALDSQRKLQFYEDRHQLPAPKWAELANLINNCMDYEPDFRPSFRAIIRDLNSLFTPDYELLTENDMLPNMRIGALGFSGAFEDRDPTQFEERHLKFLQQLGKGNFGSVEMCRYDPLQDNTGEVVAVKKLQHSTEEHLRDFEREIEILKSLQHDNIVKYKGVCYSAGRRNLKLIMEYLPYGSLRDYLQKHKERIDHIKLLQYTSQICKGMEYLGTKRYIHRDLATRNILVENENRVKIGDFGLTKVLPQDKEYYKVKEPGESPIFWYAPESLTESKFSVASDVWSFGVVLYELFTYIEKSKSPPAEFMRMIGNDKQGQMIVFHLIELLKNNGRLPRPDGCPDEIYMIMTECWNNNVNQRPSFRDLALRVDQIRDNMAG
# Assay: NVS_ENZ_hJak2: NovaScreen (NVS) Enzymatic Assay for human Janus Kinase 2 (Jak2) (AID 2283169)
# Outline: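 Cell-free recombinant human JAK2 enzyme activity assay, fluorescence/electrophoretic mobility shift read 1 h after dosing. Screened in duplicate at 25 uM, then concentration-response up to 50 uM; activity as signal loss relative to DMSO.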
row,SMILES,outcome
1,O=S(=O)(O)C(F)(F)C(F)(F)C(F)(F)C(F)(F)C(F)(F)C(F)(F)F,inactive
2,O=C(O)C(F)(F)C(F)(F)C(F)(F)C(F)(F)C(F)(F)F,inactive
3,Cc1cc2c3c(c1)C(c1ccccc1)=N[C@@H](NC(=O)c1ccncc1)C(=O)N3CC2,inactive
4,CC(C)C(=O)OCC(C)(C)C(OC(=O)C(C)C)C(C)C (stereo not given),inactive
5,Clc1ccc(C(c2ccccc2Cl)C(Cl)(Cl)Cl)cc1 (stereo not given),inactive

# Target: human c-Jun N-terminal Kinases (JNK2), MAPK9 (gene 5601) (UniProt P45984)
# Sequence (P45984 whole entry, looked up): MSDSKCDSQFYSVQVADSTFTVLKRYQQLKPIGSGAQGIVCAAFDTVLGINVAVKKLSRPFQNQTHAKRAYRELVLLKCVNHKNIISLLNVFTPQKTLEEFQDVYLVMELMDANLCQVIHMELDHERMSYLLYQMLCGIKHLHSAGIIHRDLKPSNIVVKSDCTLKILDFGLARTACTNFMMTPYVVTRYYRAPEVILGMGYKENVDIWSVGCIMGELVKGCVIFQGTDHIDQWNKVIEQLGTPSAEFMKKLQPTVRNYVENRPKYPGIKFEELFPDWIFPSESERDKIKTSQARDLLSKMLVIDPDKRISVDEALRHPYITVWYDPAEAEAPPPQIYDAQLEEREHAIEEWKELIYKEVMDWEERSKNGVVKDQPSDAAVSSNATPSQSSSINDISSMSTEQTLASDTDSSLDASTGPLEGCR
# Assay: NVS_ENZ_hJNK2: NovaScreen (NVS) Enzymatic Assay for human c-Jun N-terminal Kinases (JNK2) (AID 2283171)
# Outline: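 Cell-free recombinant human JNK2 activity assay; fluorescent substrate and product separated by electrophoretic mobility shift, read 1 h after dosing. Primary duplicate screen at 25 uM; actives run in concentration-response up to 50 uM, relative to DMSO.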
row,SMILES,outcome
1,O=C(O)C(F)(F)C(F)(F)C(F)(F)C(F)(F)C(F)(F)F,inactive
2,CC(C)C(=O)OCC(C)(C)C(OC(=O)C(C)C)C(C)C (stereo not given),inactive
3,CC1=C2C[C@H]3[C@@H](CC=C4C[C@@H](O)CC[C@@]43C)[C@@H]2CC[C@]12O[C@@H]1C[C@H](C)CN[C@H]1[C@H]2C,inactive

# Target: Mitogen-activated protein kinase 3 (Homo sapiens) (UniProt P27361)
# Sequence (P27361 whole entry, looked up): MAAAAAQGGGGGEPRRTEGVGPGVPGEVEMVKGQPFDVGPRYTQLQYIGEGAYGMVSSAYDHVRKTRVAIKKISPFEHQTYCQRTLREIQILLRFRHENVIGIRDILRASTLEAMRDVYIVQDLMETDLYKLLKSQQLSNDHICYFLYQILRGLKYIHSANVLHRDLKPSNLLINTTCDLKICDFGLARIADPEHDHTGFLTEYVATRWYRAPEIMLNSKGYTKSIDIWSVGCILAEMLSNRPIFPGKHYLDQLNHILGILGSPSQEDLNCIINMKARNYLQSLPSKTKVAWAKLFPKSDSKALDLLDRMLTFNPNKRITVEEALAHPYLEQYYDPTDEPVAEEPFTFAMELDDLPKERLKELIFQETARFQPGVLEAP
# Assay: NVS_ENZ_hMAPK3: NovaScreen (NVS) Enzymatic Assay for human Mitogen-Activated Protein Kinase 3 (MAPK 3) (AID 2283177)
# Outline: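 Cell-free enzymatic assay with recombinant protein and specific substrate; fluorescence and electrophoretic mobility shift read-out 1 h after dosing. Primary screen duplicate at 25 uM; actives then run in concentration-response up to 50 uM, loss of signal versus DMSO.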
row,SMILES,outcome
1,O=S(=O)(O)C(F)(F)C(F)(F)C(F)(F)C(F)(F)C(F)(F)C(F)(F)F,inactive
2,CC#Cc1cc(C)nc(Nc2ccccc2)n1,inactive
3,ClC1=C(Cl)[C@]2(Cl)[C@@H]3[C@@H](Cl)[C@H]4O[C@H]4[C@@H]3C1(Cl)C2(Cl)Cl,inactive
4,CC(C)C(=O)OCC(C)(C)C(OC(=O)C(C)C)C(C)C (stereo not given),inactive
5,CC1=C2C[C@H]3[C@@H](CC=C4C[C@@H](O)CC[C@@]43C)[C@@H]2CC[C@]12O[C@@H]1C[C@H](C)CN[C@H]1[C@H]2C,inactive

# Target: human MAP Kinase-Activated Protein Kinase 2 (MAPKAPK2), MAPKAPK2 (gene 9261) (UniProt P49137)
# Sequence (P49137 whole entry, looked up): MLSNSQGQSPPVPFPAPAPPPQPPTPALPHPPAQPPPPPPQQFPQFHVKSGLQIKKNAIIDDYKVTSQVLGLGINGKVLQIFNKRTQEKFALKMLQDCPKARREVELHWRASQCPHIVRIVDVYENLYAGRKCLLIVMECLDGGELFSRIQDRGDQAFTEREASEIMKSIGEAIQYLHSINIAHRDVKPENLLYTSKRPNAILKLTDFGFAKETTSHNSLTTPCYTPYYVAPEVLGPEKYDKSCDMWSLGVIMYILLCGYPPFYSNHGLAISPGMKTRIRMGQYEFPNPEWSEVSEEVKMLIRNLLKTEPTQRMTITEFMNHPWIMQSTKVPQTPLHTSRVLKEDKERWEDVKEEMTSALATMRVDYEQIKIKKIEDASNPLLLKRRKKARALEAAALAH
# Assay: NVS_ENZ_hMAPKAPK2: NovaScreen (NVS) Enzymatic Assay for human MAP Kinase-Activated Protein Kinase 2 (MAPKAPK2) (AID 2283178)
# Outline: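 Cell-free recombinant human MAPKAPK2 activity measured by fluorescence with electrophoretic mobility shift separation of substrate and product, 1 hr after dosing. Loss of signal versus DMSO; primary screen at 25 uM, concentration-response up to 50 uM.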
row,SMILES,outcome
1,O=S(=O)(O)C(F)(F)C(F)(F)C(F)(F)C(F)(F)C(F)(F)C(F)(F)F,inactive
2,CC(C)C(=O)OCC(C)(C)C(OC(=O)C(C)C)C(C)C (stereo not given),inactive
3,CC1=C2C[C@H]3[C@@H](CC=C4C[C@@H](O)CC[C@@]43C)[C@@H]2CC[C@]12O[C@@H]1C[C@H](C)CN[C@H]1[C@H]2C,inactive

# Target: human MET Proto-Oncogene, Receptor Tyrosine Kinase (MET), MET (gene 4233) (UniProt P08581)
# Sequence (P08581 whole entry, looked up): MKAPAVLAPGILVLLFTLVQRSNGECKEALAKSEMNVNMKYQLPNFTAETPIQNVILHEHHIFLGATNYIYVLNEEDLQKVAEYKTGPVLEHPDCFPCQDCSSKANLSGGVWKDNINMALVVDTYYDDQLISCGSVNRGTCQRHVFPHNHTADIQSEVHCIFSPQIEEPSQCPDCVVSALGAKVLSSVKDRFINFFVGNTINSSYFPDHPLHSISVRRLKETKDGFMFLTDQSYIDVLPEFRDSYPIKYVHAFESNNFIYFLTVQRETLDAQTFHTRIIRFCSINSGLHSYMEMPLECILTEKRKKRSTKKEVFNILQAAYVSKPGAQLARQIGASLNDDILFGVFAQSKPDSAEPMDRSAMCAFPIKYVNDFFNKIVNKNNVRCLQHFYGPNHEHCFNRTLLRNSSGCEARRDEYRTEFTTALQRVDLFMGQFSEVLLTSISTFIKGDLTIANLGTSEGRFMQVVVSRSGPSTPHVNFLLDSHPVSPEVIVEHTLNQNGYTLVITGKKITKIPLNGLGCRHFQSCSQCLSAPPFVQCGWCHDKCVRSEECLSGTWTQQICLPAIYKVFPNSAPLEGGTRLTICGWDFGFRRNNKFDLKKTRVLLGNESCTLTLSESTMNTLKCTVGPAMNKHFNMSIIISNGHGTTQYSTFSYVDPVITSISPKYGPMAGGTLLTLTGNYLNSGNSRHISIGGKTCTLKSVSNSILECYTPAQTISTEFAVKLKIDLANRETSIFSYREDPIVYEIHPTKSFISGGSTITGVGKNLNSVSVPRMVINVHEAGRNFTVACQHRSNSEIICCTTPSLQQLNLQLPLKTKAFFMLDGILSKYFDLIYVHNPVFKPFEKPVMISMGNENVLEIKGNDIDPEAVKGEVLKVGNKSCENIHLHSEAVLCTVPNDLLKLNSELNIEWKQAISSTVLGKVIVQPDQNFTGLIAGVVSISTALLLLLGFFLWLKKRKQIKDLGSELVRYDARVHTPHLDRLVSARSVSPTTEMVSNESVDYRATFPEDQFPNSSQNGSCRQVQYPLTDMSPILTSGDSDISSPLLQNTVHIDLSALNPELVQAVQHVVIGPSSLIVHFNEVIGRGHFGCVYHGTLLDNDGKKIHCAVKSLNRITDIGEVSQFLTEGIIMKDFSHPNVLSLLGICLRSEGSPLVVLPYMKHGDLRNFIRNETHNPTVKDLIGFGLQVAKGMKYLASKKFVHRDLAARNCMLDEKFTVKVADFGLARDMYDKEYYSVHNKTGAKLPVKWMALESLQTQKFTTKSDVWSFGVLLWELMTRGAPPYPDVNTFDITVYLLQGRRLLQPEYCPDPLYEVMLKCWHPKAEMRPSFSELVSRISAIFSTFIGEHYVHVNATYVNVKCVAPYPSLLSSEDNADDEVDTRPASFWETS
# Assay: NVS_ENZ_hMet: NovaScreen (NVS) Enzymatic Assay for human MET Proto-Oncogene, Receptor Tyrosine Kinase (MET) (AID 2283180)
# Outline: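 Cell-free MET kinase assay using recombinant protein and fluorescent substrate, with mobility-shift separation; read 1 h after dosing. Primary duplicate at 25 uM; actives in singleton concentration-response to 50 uM maximum. Signal loss versus DMSO.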
row,SMILES,outcome
1,O=C(O)C(F)(F)C(F)(F)C(F)(F)C(F)(F)C(F)(F)C(F)(F)C(F)(F)C(F)(F)F,inactive
2,Cc1ccc(O)c(C)c1,inactive
3,Cc1ccccc1[N+](=O)[O-],inactive
4,CC1=C2C[C@H]3[C@@H](CC=C4C[C@@H](O)CC[C@@]43C)[C@@H]2CC[C@]12O[C@@H]1C[C@H](C)CN[C@H]1[C@H]2C,inactive

# Target: human Phosphodiesterase 4A1 (PDE4A1), PDE4A (gene 5141) (UniProt P27815)
# Sequence (P27815 whole entry, looked up): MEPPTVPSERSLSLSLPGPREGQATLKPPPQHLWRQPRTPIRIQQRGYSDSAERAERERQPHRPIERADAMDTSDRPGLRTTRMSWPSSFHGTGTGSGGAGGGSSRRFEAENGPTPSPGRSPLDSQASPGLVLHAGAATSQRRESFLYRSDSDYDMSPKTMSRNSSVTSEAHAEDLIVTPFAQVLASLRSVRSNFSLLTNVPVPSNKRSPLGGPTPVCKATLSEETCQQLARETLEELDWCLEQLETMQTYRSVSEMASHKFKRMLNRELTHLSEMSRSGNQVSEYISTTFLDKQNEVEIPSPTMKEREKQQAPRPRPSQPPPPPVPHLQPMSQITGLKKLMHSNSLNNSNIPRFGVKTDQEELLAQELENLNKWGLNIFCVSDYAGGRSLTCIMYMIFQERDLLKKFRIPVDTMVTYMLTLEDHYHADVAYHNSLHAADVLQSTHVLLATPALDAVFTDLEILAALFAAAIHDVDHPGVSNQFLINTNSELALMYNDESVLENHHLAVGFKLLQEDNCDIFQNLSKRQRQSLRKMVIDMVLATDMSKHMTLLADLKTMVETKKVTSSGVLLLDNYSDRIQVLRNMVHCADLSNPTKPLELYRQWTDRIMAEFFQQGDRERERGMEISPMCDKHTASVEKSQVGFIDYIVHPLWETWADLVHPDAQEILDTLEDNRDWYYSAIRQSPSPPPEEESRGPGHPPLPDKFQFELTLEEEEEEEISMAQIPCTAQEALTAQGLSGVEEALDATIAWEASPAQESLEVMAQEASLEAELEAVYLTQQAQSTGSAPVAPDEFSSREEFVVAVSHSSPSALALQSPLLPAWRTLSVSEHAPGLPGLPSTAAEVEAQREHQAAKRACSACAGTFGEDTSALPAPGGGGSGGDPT
# Assay: NVS_ENZ_hPDE4A1: NovaScreen (NVS) Enzymatic Assay for human Phosphodiesterase 4A1 (PDE4A1) (AID 2283191)
# Outline: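 Cell-free recombinant human PDE4A1 with fluorescent substrate; product separated by electrophoretic mobility shift, 1 h. Screened at 25 uM, then up to 50 uM in concentration-response; loss of signal fitted against DMSO.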
SMILES,outcome,AC50
O=S(=O)(O)C(F)(F)C(F)(F)C(F)(F)C(F)(F)C(F)(F)C(F)(F)F,inactive,–
Cc1cc2c3c(c1)C(c1ccccc1)=N[C@@H](NC(=O)c1ccncc1)C(=O)N3CC2,–,1.36 µM (active)
CCCN(CCC)N=O,inactive,–
CC1=C2C[C@H]3[C@@H](CC=C4C[C@@H](O)CC[C@@]43C)[C@@H]2CC[C@]12O[C@@H]1C[C@H](C)CN[C@H]1[C@H]2C,inactive,–
CCNc1nc(NC(C)C)nc(SC)n1,–,2.15 µM (active)

# Target: human Phosphodiesterase 5 (PDE5), PDE5A (gene 8654) (UniProt O76074)
# Assay: NVS_ENZ_hPDE5: NovaScreen (NVS) Enzymatic Assay for human Phosphodiesterase 5 (PDE5) (AID 2283194)
# Outline: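 Recombinant human PDE5 with specific substrate, read 1 h after dosing by fluorescence with electrophoretic mobility-shift separation of substrate and product. Initial single-concentration duplicate screen at 25 uM, actives followed in concentration series; loss of activity versus DMSO.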
SMILES,outcome,AC50
O=S(=O)(O)C(F)(F)C(F)(F)C(F)(F)C(F)(F)C(F)(F)C(F)(F)F,inactive,–
O=C(O)C(F)(F)C(F)(F)C(F)(F)C(F)(F)C(F)(F)C(F)(F)C(F)(F)C(F)(F)F,inactive,–
Cc1cc2c3c(c1)C(c1ccccc1)=N[C@@H](NC(=O)c1ccncc1)C(=O)N3CC2,–,3.87 µM (active)
CC(C)C(=O)OCC(C)(C)C(OC(=O)C(C)C)C(C)C (stereo not given),inactive,–
CCCN(CCC)N=O,inactive,–
Cc1ccc(O)c(C)c1,–,37.4 µM (active)
CCNc1nc(NC(C)C)nc(SC)n1,–,17.4 µM (active)

# Reference: PubChem BioAssay (EPA / NIEHS)
